Where “and” joins values, the source holds several entries; their conditions need not be identical. Identical values can stand only once. A structure can be active in one record and inactive in another. Calls of active or inactive are those of the source. Calls come from the whole dose curve; as a rule, active = well fitted curve in the direction sought with a large enough effect in the signal ratio in the repeat runs (not every such curve was filed as active); inconclusive = weak or mixed curves, or effect the other way; inactive = no such curve, though single readings can be large or run the other way; the % refers to the signal ratio.
The compounds below were run against Estrogen receptor (Homo sapiens) (UniProt P03372) (assay: qHTS assay to identify small molecule antagonists of the estrogen receptor alpha (ER-alpha) signaling pathway (AID 743069)). Settings: HEK293 ER-alpha-UAS-bla, beta-lactamase ratio, antagonist mode; series mostly up to 69.4 µM; activity, negative = inhibition: at the top concentration.
Sequence of Estrogen receptor (Homo sapiens) (P03372 whole entry, looked up): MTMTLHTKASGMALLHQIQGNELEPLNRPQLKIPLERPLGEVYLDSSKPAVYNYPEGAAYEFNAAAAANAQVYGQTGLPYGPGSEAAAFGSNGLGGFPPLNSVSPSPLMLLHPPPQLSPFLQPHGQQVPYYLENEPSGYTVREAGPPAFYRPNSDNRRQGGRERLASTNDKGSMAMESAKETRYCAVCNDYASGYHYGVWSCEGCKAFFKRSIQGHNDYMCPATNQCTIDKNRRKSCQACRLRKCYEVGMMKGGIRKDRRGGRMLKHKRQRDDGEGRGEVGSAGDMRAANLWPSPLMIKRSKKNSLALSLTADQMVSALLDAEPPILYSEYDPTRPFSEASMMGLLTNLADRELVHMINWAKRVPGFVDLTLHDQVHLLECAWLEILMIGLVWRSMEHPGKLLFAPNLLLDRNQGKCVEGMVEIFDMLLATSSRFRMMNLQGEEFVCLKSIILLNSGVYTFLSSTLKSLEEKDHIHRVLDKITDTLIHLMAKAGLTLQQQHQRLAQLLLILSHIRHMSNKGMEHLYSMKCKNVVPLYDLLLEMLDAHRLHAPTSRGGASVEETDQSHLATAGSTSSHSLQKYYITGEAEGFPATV
Text: National Center for Advancing Translational Sciences [NCATS]
NIH Chemical Genomics Center [NCGC]
U.S. Environmental Protection Agency [EPA]
National Institutes of Environmental Health Sciences [NIEHS]
National Toxicology Program [NTP]
U.S. Food and Drug Administration [FDA]
Estrogen receptor (ER), a nuclear hormone receptor, plays an important role in development, metabolic homeostasis and reproduction. Two subtypes of ER, ER-alpha and ER-beta have similar expression patterns with some uniqueness in both types. Endocrine disrupting chemicals (EDCs) and their interactions with steroid hormone receptors like ER causes disruption of normal endocrine function. To identify the compounds that inhibit ER signaling, an ER-alpha-UAS-bla GripTiteTM cell line (Invitrogen, Carlsbad, CA, USA) containing a beta-lactamase reporter gene under the control of an Upstream Activator Sequence (UAS) stably integrated into HEK293 cells was used to screen the Tox21 10K compound library.
Tox21 Assay Protocol Summary:
ER-alpha-bla cells were cultured in assay medium containing 2% charcoal stripped FBS overnight in the culture flasks before the assay was performed. The cells were dispensed at 5,000 cells/5 uL of assay medium per well into black wall/clear-bottom 1536-well plates using a Multidrop Combi (ThermoFisher Scientific, Waltham, MA) dispenser. After the assay plates were incubated at a 37C and 5% CO2 for 4 hr, 23 nL of compounds dissolved in DMSO, positive controls or DMSO only was transferred to the assay plate by a Pintool station (Kalypsys, San Diego, CA), followed by addition of 1 uL of 17beta-estradiol in assay medium using a Flying Reagent Dispenser (Aurora Discovery, San Diego, CA). The plates were incubated at 37C and 5% CO2 for 18 hr. Then 1 uL of LiveBLAzerTM B/G FRET substrate was added using a Flying Reagent Dispenser, the plates were incubated at room temperature for 2 hours, and fluorescence intensity was measured by an Envision plate reader (PerkinElmer, Shelton, CT).
% is set by controls: 0 for no effect and ±100 for the full control effect; potency is the fitted concentration of half-maximal effect.

Compound	Potency	activity, negative = inhibition
Cc1ccc(-c2cc(C(F)(F)F)nn2-c2ccc(S(N)(=O)=O)cc2)cc1	inactive and 54.9 µM [inconclusive] (active)	
CCN(CC)C(=O)Nc1ccc(OCC(O)CNC(C)(C)C)c(C(C)=O)c1 (stereo not given)		15.7% (inactive)
CCn1c2ccccc2c2cc(N)ccc21		22.8% (inactive)
CC1COC(=O)O1 (stereo not given)		-4.91% (inactive)
CO[Si](OC)(OC)c1ccccc1		-21.2% (inactive)
CCCCC/C=C/CC1CC(=O)OC1=O (stereo not given)		47% (inactive)
O=C(O)c1cccc(C(=O)O)c1	inactive	
COC(=O)c1cccc(C(=O)OC)c1	inactive	
C1COC(NC(C2CC2)C2CC2)=N1		-11% (inactive)
Nc1cc(Cl)c(-c2cc(Cl)c(N)cc2Cl)cc1Cl	1.55 µM [inconclusive] (active) and 19.5 µM [inconclusive] (active)	
COc1ccc(Cc2cnc(N)nc2N)cc1OC		4.34% (inactive)
c1cnc2cc3c(cc2n1)C1CNCC3C1		-15.7% [at 79.1 µM] (inactive)
c1ccc2c(c1)CCCC2C1=NCCN1 (stereo not given)		-1.8% (inactive)
c1cc(C(c2ccc(OCC3CO3)cc2)C(c2ccc(OCC3CO3)cc2)c2ccc(OCC3CO3)cc2)ccc1OCC1CO1 (stereo not given)	inactive	
NC(N)=Nc1nc(CSCC/C(N)=N/S(N)(=O)=O)cs1	inactive	
NC(=Nc1ccccc1)Nc1ccccc1	inactive	
CC(=O)CC(=O)Nc1ccc2[nH]c(=O)[nH]c2c1		15.4% (inactive)
Cc1cccc(O)c1C		22% (inactive)
CC(C)(c1ccccc1)c1ccc(Nc2ccc(C(C)(C)c3ccccc3)cc2)cc1	61.7 µM [cytotoxic] (active)	
C=C(C)C(=O)O		11.2% [at 79.1 µM] (inactive)

Compound	Potency	activity, negative = inhibition
CCN1CCCC1CNC(=O)c1cc(S(=O)(=O)CC)c(N)cc1OC (stereo not given)		4.42% (inactive)
CCC(C)(C)C(=O)O[C@H]1C[C@@H](C)C=C2C=C[C@H](C)[C@H](CC[C@@H]3C[C@@H](O)CC(=O)O3)[C@H]21		-15.5% (inactive)
CCc1ccc(C(c2ccc(CC)cc2)C(Cl)Cl)cc1	inactive	
COc1nc(C)nc(Cl)c1NC1=NCCN1		-6.87% [at 32.6 µM] (inactive)
COC(=O)/C=C/c1ccccc1		-4.75% (inactive)
CC(C)CCCCCCc1ccc(O)cc1	inactive	
O=C(O)c1cc(Cl)cc(Cl)c1		15.5% (inactive)
CCCCCCCCCCCCCCCCCl		-8.71% [at 32.6 µM] (inactive)
CCC[C@H](N[C@@H](C)C(=O)N1[C@H](C(=O)O)C[C@@H]2CCCC[C@@H]21)C(=O)OCC		-14.3% (inactive)
CC(C)CCOC(=O)c1ccc(N(C)C)cc1		16.4% (inactive)
CC[C@@H](N)CO		12.2% [at 79.1 µM] (inactive)
CC(C)(O)CCC(C)(C)O		-2.16% [at 79.1 µM] (inactive)
O=C1NCC2(CCN(CCc3ccccc3)CC2)O1		10.9% (inactive)
Oc1c(Cl)cc(Cl)cc1Sc1cc(Cl)cc(Cl)c1O	6.93 µM [inconclusive] (active) and 1.77 µM [inconclusive] (active)	
NCCCCCC(=O)O		6.77% [at 32.6 µM] (inactive)
Cc1cc(C2(c3cc(C)c(O)cc3C)OS(=O)(=O)c3ccccc32)c(C)cc1O	1.74 µM [inconclusive] (active)	
CCCCOCCOC(=O)c1ccccc1C(=O)OCCOCCCC		12.3% (inactive)
O=C(Oc1ccccc1)c1ccccc1O	inactive	
CCOc1ccc2c(c1)C(C)=CC(C)(C)N2		21.1% (inactive)
O=C1Nc2ccccc2C1(c1ccc(O)cc1)c1ccc(O)cc1	49 µM [inconclusive] (active)	
